Common to all, as to assay: NCI-60 one-dose screen, 48 h (100 = growth as untreated, 0 = no growth, -100 = all killed)
One test concerns SK-MEL-2 melanoma. The note with it: 10 µM unless noted.
Another test relates to EKVX NSCLC. The following applies: 10 µM unless noted.
The next test deals with SN12C renal. The following applies: 10 µM unless noted.
For a further test, the system named is UO-31 renal. The note with it: 10 µM unless noted.
Another test deals with TK-10 renal. The following applies: 10 µM unless noted.
The next test relates to ACHN renal. The following applies: 10 µM unless noted.
The next test deals with CAKI-1 renal. The note with it: 10 µM unless noted.
In the next test the test system is A498 renal. The following applies: 10 µM.
A further test concerns HL-60(TB) leukemia. The following applies: 10 µM unless noted.
The subject of a further test is CCRF-CEM leukemia. The following applies: 10 µM unless noted.
The test system of a further test is MOLT-4 leukemia. The following applies: 10 µM unless noted.
The subject of the next test is SR leukemia. The following applies: 10 µM unless noted.
A further test deals with RPMI-8226 leukemia. The following applies: 10 µM unless noted.
For the next test, the system named is OVCAR-5 ovarian. The following applies: 10 µM unless noted.
The subject of the next test is OVCAR-4 ovarian. The note with it: 10 µM unless noted.
In the next test the test system is SK-OV-3 ovarian. The note with it: 10 µM unless noted.
A further test relates to IGROV1 ovarian. The note with it: 10 µM unless noted.
Another test relates to OVCAR-3 ovarian. The following applies: 10 µM unless noted.
The subject of a further test is HS 578T breast. The following applies: 10 µM unless noted.
The subject of a further test is OVCAR-8 ovarian. The following applies: 10 µM unless noted.

This is part of a sample that, as a whole, favours compounds with a hit. Of some 83,000 tested, about 20% had one in any assay.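 Results are percent growth after 48 hours of single-concentration exposure. 100 means growth as in untreated cells, lower positive values show inhibition; negative values down to -100 show cell death.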 Values without a mark were called inactive. Calls of active or inactive are those of the source. Rule for the calls: active = growth percent below 10; inactive = the rest.

As for `CN1CCCCC1C(C)(O)c1ccccc1` (stereo not given), the growth in the test on SK-MEL-2 melanoma is 106%; in the test on EKVX NSCLC, 96.3%; in the test on SN12C renal it was 102%; in the test with UO-31 renal, 92.5%; in the test with TK-10 renal, 94.9%; in the test with ACHN renal, 108%. Moreover, the growth with CAKI-1 renal was 96.4%; with A498 renal, 101%; in the test on HL-60(TB) leukemia, 114%; in the test with CCRF-CEM leukemia, 112%; with MOLT-4 leukemia, 102%; with SR leukemia, 113%. Besides, the growth with RPMI-8226 leukemia was 114%; with OVCAR-5 ovarian it was 94.2%; in the test with OVCAR-4 ovarian, 99.8%; in the test with SK-OV-3 ovarian, 97.8%; in the test with IGROV1 ovarian, 99.8%; in the test with OVCAR-3 ovarian, 111%. Moreover, in the test with HS 578T breast, the growth is 108%.
Turning to `CN1C(=O)C(=Cc2cn(Cc3ccccc3)c3ccccc23)C(=O)N(C)C1=O`, the growth in the test on SK-MEL-2 melanoma is 81.5%; with EKVX NSCLC, 82.1%; with SN12C renal, 103%; in the test on UO-31 renal, 54.3%; in the test with TK-10 renal it was 4.63% (active); in the test with ACHN renal it was 84.5%. Moreover, the growth in the test on CAKI-1 renal is 60.4%; with A498 renal it was -83.1% (active); in the test on HL-60(TB) leukemia it was 64.4%; with CCRF-CEM leukemia, 92%; with MOLT-4 leukemia, 96.8%; in the test with SR leukemia, 68.6%. Also, the growth in the test on RPMI-8226 leukemia was 35.9%; in the test on OVCAR-8 ovarian, 90.5%; in the test on OVCAR-5 ovarian it was -6.96% (active); in the test with OVCAR-4 ovarian, 49.8%; in the test with SK-OV-3 ovarian, 51.8%; with OVCAR-3 ovarian it was 71.2%. In addition, the growth in the test with HS 578T breast is 86.8%.
`CCCC(=O)O[C@@H]1C[C@H]2C[C@@H](O[C@@H]3O[C@@H](C)[C@@H](O)[C@@H](O)[C@H]3OC)C[C@@H](C[C@@H](C)/C=C/C=C\C[C@@H]3O[C@@H](C[C@@H]3C)[C@@H](O)C[C@H]3C[C@@]1(O)C(=O)O3)O2`: the growth is 57.8% in the test on SK-MEL-2 melanoma; 22.6% in the test on EKVX NSCLC; 58.7% in the test on SN12C renal; 34.2% in the test with UO-31 renal; 29% with TK-10 renal; 62% with ACHN renal. For the same compound, the growth in the test on CAKI-1 renal is 60.9%; with A498 renal, 79.9%; in the test with HL-60(TB) leukemia it was 29.9%; with CCRF-CEM leukemia it was 50.9%; in the test on MOLT-4 leukemia it was 37.5%; with SR leukemia, 85.9%. Moreover, the growth is 27.3% with RPMI-8226 leukemia; 41.1% with OVCAR-8 ovarian; 74.5% in the test with OVCAR-5 ovarian; 25.4% with OVCAR-4 ovarian; 52.4% in the test on SK-OV-3 ovarian; 70.1% in the test on IGROV1 ovarian. Further, the growth in the test with OVCAR-3 ovarian is 59.8%; with HS 578T breast, 96.7%.
On to `CCCCCCC(=O)NC1=C(N2CC2)C(=O)C(NC(=O)CCCCCC)=C(N2CC2)C1=O`, for which the growth in the test with SK-MEL-2 melanoma is 73%; in the test on EKVX NSCLC it was 78.3%; in the test on SN12C renal, 41.7%; with UO-31 renal, 43.1%; in the test with TK-10 renal, 75.5%; in the test with ACHN renal, 32.9%. The growth was 45.6% in the test on CAKI-1 renal; 66.9% in the test on A498 renal; 16.8% in the test with HL-60(TB) leukemia; 50.7% in the test with CCRF-CEM leukemia; 49% in the test on MOLT-4 leukemia; 40.7% in the test on SR leukemia. Further, the growth was 56.1% in the test on RPMI-8226 leukemia; 32% with OVCAR-8 ovarian; 93% in the test with OVCAR-5 ovarian; 30.9% with OVCAR-4 ovarian; 39.8% in the test on SK-OV-3 ovarian; 20.3% in the test on IGROV1 ovarian. In addition, the growth in the test on OVCAR-3 ovarian is -53.4% (active); in the test on HS 578T breast, 88.2%.
Take `C[C@]12CCc3sc(NCCc4ccccc4)nc3C1=CC[C@@H]1[C@@H]2CC[C@]2(C)C(=O)CC[C@@H]12`: the growth in the test with SK-MEL-2 melanoma was 92.1%; in the test on EKVX NSCLC it was 92.4%; in the test on SN12C renal, 68.5%; in the test with UO-31 renal, 50.4%; in the test with TK-10 renal it was 91.3%; with ACHN renal, 73.8%. Further, the growth in the test with CAKI-1 renal was 73.5%; in the test with A498 renal, 86.9%; with HL-60(TB) leukemia it was 1.45% (active); in the test on CCRF-CEM leukemia, 8.44% (active); with MOLT-4 leukemia, 4.71% (active); in the test on SR leukemia, 0.916% (active). Besides, the growth in the test on RPMI-8226 leukemia was -5.28% (active); in the test with OVCAR-8 ovarian, 72.1%; in the test with OVCAR-5 ovarian, 100%; with OVCAR-4 ovarian it was 74.2%; in the test on SK-OV-3 ovarian, 112%; in the test on IGROV1 ovarian, 88%. For the same compound, the growth with OVCAR-3 ovarian was 6.41% (active); in the test on HS 578T breast it was 75.5%.
On to `O[C@H](CN1CC1)[C@@H](O)CN1CC1`, for which the growth is 87% in the test with SK-MEL-2 melanoma; 94.6% in the test with EKVX NSCLC; 41.1% with SN12C renal; 51.1% with UO-31 renal; 101% in the test on TK-10 renal; 24% in the test on ACHN renal. Besides, the growth with CAKI-1 renal was -0.578% (active); with A498 renal, 95.1%; with HL-60(TB) leukemia, 30.7%; in the test on CCRF-CEM leukemia it was 33.3%; in the test on MOLT-4 leukemia, 32.8%; in the test on SR leukemia, 16.9%. In addition, the growth in the test on RPMI-8226 leukemia was 88%; in the test with OVCAR-8 ovarian, 55%; in the test with OVCAR-5 ovarian, 103%; in the test with OVCAR-4 ovarian, 93.1%; with SK-OV-3 ovarian, 49.5%; in the test on OVCAR-3 ovarian, 101%. Besides, in the test on HS 578T breast, the growth is 97.1%.
On to `CCc1ccccc1[C@@H]1C[C@]2(C)CCO[C@@H]2OO1`, for which the growth was 115% in the test with SK-MEL-2 melanoma; 105% in the test on EKVX NSCLC; 98.7% with SN12C renal; 91.5% in the test on UO-31 renal; 96.9% with TK-10 renal; 104% with ACHN renal. Further, the growth in the test on CAKI-1 renal is 96.5%; with A498 renal, 102%; in the test with HL-60(TB) leukemia it was 109%; in the test with CCRF-CEM leukemia it was 94.1%; in the test on MOLT-4 leukemia it was 105%; in the test with SR leukemia, 102%. Also, the growth in the test on RPMI-8226 leukemia is 100%; in the test on OVCAR-5 ovarian, 109%; in the test with OVCAR-4 ovarian it was 96.3%; in the test on SK-OV-3 ovarian, 107%; in the test with IGROV1 ovarian, 108%; in the test on OVCAR-3 ovarian it was 113%. Further, the growth in the test with HS 578T breast is 101%.
Regarding `O=C(CCCCCCC(=O)Nc1ccc(N(CCCl)CCCl)cc1)NO`, the growth in the test on SK-MEL-2 melanoma was 49.5%; in the test with EKVX NSCLC it was 76.7%; in the test on SN12C renal, 18.8%; in the test with UO-31 renal, 62%; in the test on TK-10 renal it was 38.5%; in the test on ACHN renal it was 16.7%. Further, the growth is 23% in the test on CAKI-1 renal; 54.1% with A498 renal; 18.4% in the test with HL-60(TB) leukemia; 19.4% in the test with CCRF-CEM leukemia; 19.5% in the test with MOLT-4 leukemia; 12.2% in the test on SR leukemia. Besides, the growth in the test on RPMI-8226 leukemia was 49.1%; in the test with OVCAR-5 ovarian, 53.7%; with OVCAR-4 ovarian it was 44.9%; in the test with SK-OV-3 ovarian, 26.3%; with IGROV1 ovarian it was 59.2%; in the test with OVCAR-3 ovarian, 41.7%. For the same compound, the growth in the test with HS 578T breast was 71.7%.
